The values below come from PMC4336329 (PLoS ONE, 2015).

Among all 310,000 compounds or so, about 14,000 (4.5%) showed an effect of 50% or more. Effects have a minus sign here. The full list was thinned out, with strong results kept by preference.
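Further: peak tail current of the secondary pulse compared with the same well before compound.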

human ether-à-go-go-related gene (hERG) potassium channel, sequence (Q12809 whole entry, looked up): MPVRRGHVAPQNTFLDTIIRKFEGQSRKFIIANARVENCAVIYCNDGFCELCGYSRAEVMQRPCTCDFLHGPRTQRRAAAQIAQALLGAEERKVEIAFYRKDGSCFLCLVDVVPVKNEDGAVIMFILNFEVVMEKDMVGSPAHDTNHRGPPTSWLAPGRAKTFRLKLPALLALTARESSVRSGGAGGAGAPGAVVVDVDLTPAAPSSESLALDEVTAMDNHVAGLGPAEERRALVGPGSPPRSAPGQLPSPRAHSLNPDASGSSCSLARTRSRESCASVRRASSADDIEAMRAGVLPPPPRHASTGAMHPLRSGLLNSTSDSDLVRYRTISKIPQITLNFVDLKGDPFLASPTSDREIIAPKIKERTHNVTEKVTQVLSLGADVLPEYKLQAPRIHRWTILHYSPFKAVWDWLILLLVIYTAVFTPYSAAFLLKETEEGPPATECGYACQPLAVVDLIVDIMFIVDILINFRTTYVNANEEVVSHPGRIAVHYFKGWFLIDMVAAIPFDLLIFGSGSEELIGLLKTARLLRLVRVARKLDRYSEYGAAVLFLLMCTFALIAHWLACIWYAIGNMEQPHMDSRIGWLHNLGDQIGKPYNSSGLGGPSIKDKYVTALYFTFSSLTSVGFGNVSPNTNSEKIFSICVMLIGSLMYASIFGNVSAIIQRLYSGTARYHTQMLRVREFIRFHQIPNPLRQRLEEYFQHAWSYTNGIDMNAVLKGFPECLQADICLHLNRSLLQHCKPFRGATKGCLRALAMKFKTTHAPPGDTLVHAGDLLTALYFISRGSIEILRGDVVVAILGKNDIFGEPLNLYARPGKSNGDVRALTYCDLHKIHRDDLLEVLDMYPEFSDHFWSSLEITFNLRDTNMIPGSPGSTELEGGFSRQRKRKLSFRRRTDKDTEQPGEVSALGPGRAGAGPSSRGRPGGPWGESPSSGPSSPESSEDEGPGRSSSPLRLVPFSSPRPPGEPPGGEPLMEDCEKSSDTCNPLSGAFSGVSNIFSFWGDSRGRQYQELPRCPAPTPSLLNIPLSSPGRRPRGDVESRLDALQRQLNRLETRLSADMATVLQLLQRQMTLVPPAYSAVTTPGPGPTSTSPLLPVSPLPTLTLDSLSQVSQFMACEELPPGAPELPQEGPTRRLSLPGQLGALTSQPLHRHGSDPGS

This assay concerns the target human ether-à-go-go-related gene (hERG) potassium channel (human, UniProt Q12809). Nature of the assay: primary screen, population patch clamp on CHO cells stably expressing hERG; higher = less effect of the substance.
For the molecule `CCCC[N+]12CCC(CC1)C(=C(c1ccccc1)c1ccccc1)C2.[Br-]`, the “hERG current change (%, negative = inhibition) at 10uM” value is reported as -72.4%.
As for `COc1ccc(S(=O)(=O)Nc2ccccc2C(N)=O)cc1OC`, the figure is 10.1%.
For the molecule `O=C(CN1C(=O)C2CCCCC2C1=O)Nc1nc(-c2ccc(F)cc2)cs1` (stereo not shown), the “hERG current change (%, negative = inhibition) at 10uM” value is reported as 5.21%.
For the molecule `CCOC(=O)c1ccc(NC(=O)c2nc[nH]c2C(=O)N2CCc3ccccc3C2)cc1`, the “hERG current change (%, negative = inhibition) at 10uM” value was determined as 0.122%.
In the case of `Oc1cccc2nc3ccccc3nc12` it was 2.6%; in that of `CC(C)CC(=O)NC(=S)Nc1sc2c(c1C(N)=O)CCC2`, 15.7%; in that of `Br.COc1ccc(CNCc2ccc(F)cc2)c(OC)c1`, -79%.
Take `CC(C)CC(=O)Nc1ccccc1-c1nnn(CC(=O)N2CCc3ccccc3C2)n1`: the “hERG current change (%, negative = inhibition) at 10uM” value amounted to -37.3%.
In the case of `CCCCNc1nc(N)nc(-c2cc(Cl)ccc2O)n1` it was 20.9%; in that of `O=c1c(-c2nnc(SCc3ccc(Cl)c(Cl)c3)o2)cccn1Cc1ccccc1`, 1.6%.
In the case of `Cc1ccccc1CSc1nnc(-c2cccs2)n1Cc1ccco1` it was -41.7%; in that of `Cc1ccc2cc3cc(C(=O)NCCN4CCOCC4)oc3nc2c1`, -14.5%; in that of `Nc1cc(N)nc(SCC(=O)Nc2ccccc2N2CCOCC2)n1`, 2.73%.
In the case of `Cc1onc(-c2c(F)cccc2Cl)c1C(=O)OCc1cnc(Cl)s1` it was -3.61%.
Regarding `COc1ccc(N(CC(=O)NCc2ccccc2)S(=O)(=O)c2c(C)n[nH]c2C)cc1`, the “hERG current change (%, negative = inhibition) at 10uM” value was -35.6%.
As for `COc1cc(CN2CCN(Cc3ccc(C)cc3)C(CCO)C2)ccc1O` (stereo not shown), the figure is -19.6%.
As for `CC(C(=O)N1CCc2ccccc21)N1CCN(Cc2ccc(Cl)cc2)CC1` (stereo not shown), the figure is -67%.
On to `CCOC(=O)c1ccc(S(=O)(=O)NNC(=O)COc2cccc(C)c2)cc1`, for which the “hERG current change (%, negative = inhibition) at 10uM” value is reported as 34.6%.
In the case of `O=C(CCN1CCN(C(c2ccccc2)c2ccccc2)CC1)N/N=C/c1ccc(O)cc1O`, the “hERG current change (%, negative = inhibition) at 10uM” value is recorded as -53.1%.
As for `COc1ccc(C(CC(=O)N2CCCC2)c2c(OC)cc(OC)c3c(-c4ccccc4)cc(=O)oc23)cc1` (stereo not shown), the figure is -5.46%.
`CCCCNC(=O)c1cn(CC)c2ccc(S(=O)(=O)N3CCCCCC3)cc2c1=O`: the “hERG current change (%, negative = inhibition) at 10uM” value came out at 7.01%.
Take `C=CCNC(=O)CSc1nc2ccccc2c(=O)n1CCc1ccc(OC)c(OC)c1`: the “hERG current change (%, negative = inhibition) at 10uM” value is -15.4%.
In the case of `COc1ccc(/C=N/Nc2nncc3ccccc23)c(OC)c1` it was 10.7%; in that of `COC(=O)c1c(C)[nH]c(C(=O)OC(C)C(=O)N(C)C2CCCCC2)c1C` (stereo not shown), -2.13%; in that of `Cc1cc(=O)n(Cc2ccccc2)c2ccccc12`, 4.79%.
For `COc1ccc(/C=C/C(=O)Oc2ccc(C)cc2)cc1`, the “hERG current change (%, negative = inhibition) at 10uM” value is recorded as -14.4%.
As for `Cc1cccc(C)c1-n1nnnc1C1(Nc2ccccc2)CCCCC1`, the figure is -4.36%; as for `CC(=O)Nc1ccc(CN2CCN(Cc3ccc(C)cc3)C(CCO)C2)cc1` (stereo not shown), -34.5%.
Take `CC(C)(C)NC(=S)N/N=C/c1cc(Br)c(O)c(Br)c1`: the “hERG current change (%, negative = inhibition) at 10uM” value was 29.8%.
In the case of `CN(C)CCCN(C(=O)c1ccc(S(=O)(=O)N2CCCCCC2)cc1)c1nc2c(F)cc(F)cc2s1.Cl` it was -69.6%; in that of `O=c1cc(CN2CCN(C/C=C/c3ccccc3)CC2)c2cc(O)c(-c3ccccc3)cc2o1`, 11.6%.
As for `CCOc1ccc(Cl)cc1S(=O)(=O)NC1CCCC1`, the figure is -3.26%; as for `CCCC(=O)Nc1sc2c(c1C#N)CCCC2`, 4.29%; as for `COc1nc(OC)nc(N2CCC(C(=O)NCc3ccco3)CC2)n1`, -18.3%.
In the case of `O=C(CCC1CCCC1)N1CCC(N2CCCCCC2)CC1.O=C(O)C(=O)O` it was -29.9%; in that of `CC1CCCCN1CCCNc1c(C=O)c(=O)[nH]c2ccccc12` (stereo not shown), -3.96%.
With `O=C(CN1C(=O)c2ccc([N+](=O)[O-])cc2C1=O)Nc1cc(S(=O)(=O)N2CCOCC2)ccc1Cl`, the “hERG current change (%, negative = inhibition) at 10uM” value is -60.8%.
In the case of `CCOC(=O)c1cc2[nH]c3ccccc3c2[n+](-c2ccc([N+](=O)[O-])cc2)c1C.[Cl-]` it was -77.8%.
In the case of `NCc1cccc(-n2cccn2)c1.O=C(O)CC(=O)O` it was -8.09%; in that of `CCCCNc1ncnc2sc3c(c12)CCN(CCC)C3`, -76%.
`Cc1ccc(NC(=O)C(=O)NCc2ccc(/C=N/NC(=O)c3c(C)nc4cc(C)ccn34)o2)cc1`: the “hERG current change (%, negative = inhibition) at 10uM” value is -64%.
As to `Cc1ccccc1C(OCCN(C(C)C)C(C)C)c1ccccc1.O=C(O)/C=C\C(=O)O` (stereo not shown), the “hERG current change (%, negative = inhibition) at 10uM” value is recorded as -68.3%.
In the case of `C=CCNC(=O)C1CC(=O)N(c2ccc(Br)cc2)C1` (stereo not shown) it was -7.08%; in that of `CCOc1ccccc1/C=C/C(=O)NCC(=O)N1CCC(N(C)C2CCCCC2C)CC1` (stereo not shown), -54.7%.
As for `O=C(Cc1ccc(Cl)c(Cl)c1)Nc1cccc2ncccc12`, the figure is 20.2%; as for `Cn1c(Br)nc2c1c(=O)n(CC(O)COc1ccccc1)c(=O)n2C` (stereo not shown), -1.54%.
For the molecule `COC(=O)COc1ccc(/C=C2\SC(=O)N(CC(=O)Nc3ccccc3F)C2=O)cc1`, the “hERG current change (%, negative = inhibition) at 10uM” value was 14%.
Turning to `Cc1ccccc1C(=O)NCC(=O)NCC1(N2CCOCC2)CCCCC1`, the “hERG current change (%, negative = inhibition) at 10uM” value is reported as -25.7%.
As for `NC(=S)NNC(=O)/C(=C/c1ccc(Br)cc1)NC(=O)c1ccccc1`, the figure is 40%; as for `Cc1nc2ncnn2c(N2CCCC(C(=O)Nc3ccc4c(c3)CCC4)C2)c1C` (stereo not shown), -53%; as for `Cc1nnc(CN(C)Cc2cn[nH]c2-c2ccc(-c3ccccc3)cc2)o1`, -15.1%.
In the case of `OCCC1CN(Cc2nc(-c3ccc(F)cc3)cs2)CCN1CCc1ccccc1` (stereo not shown) it was -80.6%.
As for `Cl.N[C@@H](CO)c1nnc([C@H](CC(=O)O)NC(=O)C2CCNCC2)o1`, the figure is 16.7%; as for `Cn1c(=O)c2c(nc(NCCCO)n2C/C=C/c2ccccc2)n(C)c1=O`, -21%; as for `CCOC(=O)N1CCN(C(=O)/C(=C\c2ccc(SC)cc2)NC(=O)c2ccccc2)CC1`, -78.5%.
Regarding `O=C1CSC(c2ccccc2)N1CC(O)c1ccc([N+](=O)[O-])cc1` (stereo not shown), the “hERG current change (%, negative = inhibition) at 10uM” value amounted to -12.1%.
As for `CC1CN(C(=O)CCC(=O)NCc2ccccc2)c2cc(Cl)ccc2O1` (stereo not shown), the figure is -11.5%; as for `O=C(Nc1ccc(-n2cnnn2)cc1)C1CCC1`, 11.3%; as for `Cc1ccc(NC(=O)NCCN2CCCCC2)cc1`, -11%.
As for `CN1CCN(C(=O)c2cc([N+](=O)[O-])cc([N+](=O)[O-])c2)CC1`, the figure is 16.7%.
In the case of `Cc1ccccc1-n1c(-c2ccoc2)nc2ccccc2c1=O` it was 6.09%.
